# Numbering of substitutions follows the chain as printed.
# Tests used:
# Assay in all cases: yeast three-hybrid, YBZ-1, SC-Leu-His + 0.5 mM 3-AT, 4 days
# Conditions in all cases: tags: N-Gal4 AD-HA kept; label: inside an RPR1-promoter hybrid RNA with tandem MS2 sites; ssRNA
# PUM1 PUF domain R8-SWE = PUM1 PUF domain R8-SWE (Homo sapiens, UniProt Q14671 828-1176, N1122S;Y1123W;Q1126E)
# Outline: (§1)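 Repeat regions from input (SC-Leu) and selection (SC-Leu-His + 0.5 mM 3-AT) plates were PCR-amplified and Illumina-sequenced after four days of growth. The cells were strain YBZ-1 with a LexA–MS2 coat fusion and a HIS3 reporter, co-expressing Pumilio-1 PUF domain libraries and matching RNA elements from a centromeric plasmid. The interaction score is the log change in variant frequency from input to selection, taken in log2 with a pseudocount of 1 for absent variants.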
# [1] = target: T1, PUM1 PUF domain R6-SWD R7-NPG (Homo sapiens, UniProt Q14671 828-1176, N1043S;Y1044W;Q1047D;S1079N;N1080P;E1083G)
# T1 sequence: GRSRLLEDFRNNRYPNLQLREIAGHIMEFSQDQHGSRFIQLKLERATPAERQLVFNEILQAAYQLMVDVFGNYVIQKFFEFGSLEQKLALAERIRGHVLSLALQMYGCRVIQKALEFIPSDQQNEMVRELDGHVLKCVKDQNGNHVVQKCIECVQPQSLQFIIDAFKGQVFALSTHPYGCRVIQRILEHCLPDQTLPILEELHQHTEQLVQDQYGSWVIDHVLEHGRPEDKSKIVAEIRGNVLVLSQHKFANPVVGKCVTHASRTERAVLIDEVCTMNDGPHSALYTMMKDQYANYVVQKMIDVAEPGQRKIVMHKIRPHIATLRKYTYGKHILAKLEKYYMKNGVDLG
# Outline: as §1
# PUM1 PUF domain R5-GKH = PUM1 PUF domain R5-GKH (Homo sapiens, UniProt Q14671 828-1176, C1007G;R1008K;Q1011H)
# Outline: as §1
# PUM1 PUF domain R5-RYT = PUM1 PUF domain R5-RYT (Homo sapiens, UniProt Q14671 828-1176, C1007R;R1008Y;Q1011T)
# Outline: as §1
# PUM1 PUF domain R5-NDG = PUM1 PUF domain R5-NDG (Homo sapiens, UniProt Q14671 828-1176, C1007N;R1008D;Q1011G)
# Outline: as §1
# PUM1 PUF domain R6-MYL = target: T2, PUM1 PUF domain R6-MYL (Homo sapiens, UniProt Q14671 828-1176, N1043M;Q1047L)
# T2 sequence: T1 sequence with S216M, W217Y, D220L, N252S, P253N, G256E
# Outline: as §1
# PUM1 PUF domain R4-LHW = PUM1 PUF domain R4-LHW (Homo sapiens, UniProt Q14671 828-1176, N971L;Q975W)
# Outline: as §1
# PUM1 PUF domain R6-KFS = target: T3, PUM1 PUF domain R6-KFS (Homo sapiens, UniProt Q14671 828-1176, N1043K;Y1044F;Q1047S)
# T3 sequence: T1 sequence with S216K, W217F, D220S, N252S, P253N, G256E
# Outline: as §1
# PUM1 PUF domain R3-RAA = PUM1 PUF domain R3-RAA (Homo sapiens, UniProt Q14671 828-1176, C935R;R936A;Q939A)
# Outline: as §1
# PUM1 PUF domain R4-EHA = PUM1 PUF domain R4-EHA (Homo sapiens, UniProt Q14671 828-1176, N971E;Q975A)
# Outline: as §1
sequence,measurement,setting,value
GGCUAGAACUAGUGGAUCCCCCGGCGCCCGGCGGCUCGAGCCCGGGUAAGCGUAAAUAGUCUGCAUGCCGCCGGGCGCCAUGCCUGCAGGUCGACUCUAGAAAACAUG,binding signal,PUM1 PUF domain R8-SWE,2.43 log2 enrichment (interaction score)
GGCUAGAACUAGUGGAUCCCCCGGCGCCCGGCGGCUCGAGCCCGGGUAAGUUGAAAUAGUCUGCAUGCCGCCGGGCGCCAUGCCUGCAGGUCGACUCUAGAAAACAUG,binding signal,[1],5.9 log2 enrichment (interaction score)
GGCUAGAACUAGUGGAUCCCCCGGCGCCCGGCGGCUCGAGCCCGGGUAAGUGUUAAUAGUCUGCAUGCCGCCGGGCGCCAUGCCUGCAGGUCGACUCUAGAAAACAUG,binding signal,PUM1 PUF domain R5-GKH,3.15 log2 enrichment (interaction score)
same,binding signal,PUM1 PUF domain R5-RYT,3.93 log2 enrichment (interaction score)
same,binding signal,PUM1 PUF domain R5-NDG,3.34 log2 enrichment (interaction score)
GGCUAGAACUAGUGGAUCCCCCGGCGCCCGGCGGCUCGAGCCCGGGUAAGUGUAAAUAGUCUGCAUGCCGCCGGGCGCCAUGCCUGCAGGUCGACUCUAGAAAACAUG,binding signal,PUM1 PUF domain R5-RYT,1.24 log2 enrichment (interaction score)
same,binding signal,PUM1 PUF domain R6-MYL,4.67 log2 enrichment (interaction score)
same,binding signal,PUM1 PUF domain R4-LHW,3.75 log2 enrichment (interaction score)
same,binding signal,PUM1 PUF domain R6-KFS,3.11 log2 enrichment (interaction score)
GGCUAGAACUAGUGGAUCCCCCGGCGCCCGGCGGCUCGAGCCCGGGUAAGUGUAAUUAGUCUGCAUGCCGCCGGGCGCCAUGCCUGCAGGUCGACUCUAGAAAACAUG,binding signal,PUM1 PUF domain R3-RAA,3.66 log2 enrichment (interaction score)
GGCUAGAACUAGUGGAUCCCCCGGCGCCCGGCGGCUCGAGCCCGGGUAAGUGUAUAUAGUCUGCAUGCCGCCGGGCGCCAUGCCUGCAGGUCGACUCUAGAAAACAUG,binding signal,PUM1 PUF domain R4-EHA,2.96 log2 enrichment (interaction score)
